In PubChem BioAssay (NCI):
This is part of a sample that, as a whole, favours compounds with a hit. Of some 83,000 tested, about 20% had one in any assay.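 Testing used 96-well plates and a 48-hour single-concentration exposure. Example: -40 means 40% of the starting cells died.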 The source made the active and inactive calls. The calls were made as follows: active = growth percent below 10; inactive = the rest.

Key:
Assay in all cases: NCI-60 one-dose screen, 48 h (100 = growth as untreated, 0 = no growth, -100 = all killed)
Details in all cases: 10 µM unless noted
[1] = test system: DU-145 prostate
[2] = test system: K-562 leukemia
[3] = test system: MALME-3M melanoma
[4] = test system: MDA-MB-231 breast
[5] = test system: RXF 393 renal
[6] = test system: SF-268 CNS
[7] = test system: SF-295 CNS
[8] = test system: SF-539 CNS
[9] = test system: UACC-257 melanoma
[10] = test system: M14 melanoma
[11] = test system: HCT-15 colon
[12] = test system: HT29 colon
[13] = test system: SNB-75 CNS
[14] = test system: SNB-19 CNS
[15] = test system: U251 CNS
[16] = test system: PC-3 prostate
[17] = test system: SK-MEL-5 melanoma
[18] = test system: UACC-62 melanoma
[19] = test system: LOX IMVI melanoma
[20] = test system: SK-MEL-28 melanoma

Measured: growth

CN(Cc1cnc2nc(N)nc(N)c2n1)c1ccc(C(=O)NC(CCC(=O)O)C(=O)O)cc1Br (stereo not given)
inactive: [1] 25.2% | [2] 31.1% | [3] 98.1% | [4] 60.2% | [5] 58.6% | [6] 34.4% | [7] 27% | [9] 59.4% | [10] 30.9% | [11] 34.9% | [12] 21.2% | [13] 54.5% | [14] 45.4% | [15] 43% | [16] 56.9% | [17] 13.8% | [18] 30.9% | [19] 17.7% | [20] 50%
active: [8] 6.95%

C=C1C(=O)O[C@H]2[C@H]1CC/C(CNC(=O)c1c[nH]c3ccc(F)cc13)=C\CC[C@@]1(C)O[C@@H]21
inactive: [4] 11.7% | [6] 42.8% | [7] 67.7% | [13] 45% | [14] 61.3% | [15] 31.7% | [16] 31.8% | [17] 61.4%
active: [1] -58.5% | [2] -19.3% | [3] -2.58% | [5] -84.9% | [8] -42.6% | [9] -68.4% | [10] -26.1% | [11] -69.6% | [12] -59.5% | [18] -37.3% | [19] -88.4% | [20] -24.3%

CN(C)CCCNC(=O)c1cncnc1Nc1ccc(OCc2cccc(F)c2)c(Cl)c1
inactive: [1] 23.4% | [5] 20.5% | [6] 34.5% | [7] 71.9% | [14] 57.3% | [17] 61.3%
active: [2] -57.7% | [3] -11.7% | [4] -43.4% | [8] -71.2% | [9] -63.2% | [10] -71.4% | [11] -37.6% | [12] -49.7% | [13] -18.2% | [15] -52.5% | [16] 0.306% | [18] -84.7% | [19] -88.1% | [20] -86.1%

COC(=O)CCC/C=C\C[C@H]1C=CC(=O)/C1=C/C[C@@H](O)C/C=C\CC(F)(F)F
inactive: [1] 24.9% | [3] 10.2% | [6] 17.6% | [8] 17.8% | [13] 68.3% | [14] 33.7%
active: [2] 6.69% | [4] 8.26% | [5] -5.41% | [7] -1.18% | [9] -15.6% | [10] -16.8% | [11] -18.5% | [12] -42.6% | [15] -69.1% | [16] -16.2% | [17] -89.7% | [18] -37.2% | [19] -82.7% | [20] -25.5%

CC1(C)CC2=C3C=C[C@@H]4[C@@]5(C)CCC(=O)C(C)(C)[C@@H]5CC[C@@]4(C)[C@]3(C)CC[C@@]2(C(=O)O)C[C@H]1O
inactive: [1] 65% | [2] 33.1% | [5] 29.1% | [6] 32.6% | [7] 20.5% | [8] 34.8% | [9] 10.5% | [10] 17.6% | [12] 14% | [13] 19.2% | [14] 32.1% | [15] 22.6% | [16] 40.4% | [17] 14% | [18] 20.6% | [20] 25%
active: [3] 3.59% | [4] -8.81% | [11] 6.74% | [19] 7.33%

N#C/C(=C\c1cn(Cc2ccccc2)c2ccccc12)C(=O)Nc1ncc(Cc2ccccc2Cl)s1
active: [3] -7.28% | [7] 8.89% | [9] -38.2% | [13] -12.7% | [15] -9.08% | [18] -40.4%
inactive: [1] 24.3% | [2] 26.2% | [4] 19.8% | [5] 40.8% | [6] 64.1% | [8] 13.5% | [10] 38.9% | [11] 35.7% | [12] 28.2% | [14] 72.4% | [16] 40.6% | [17] 57.6% | [19] 24.7% | [20] 29.9%

C=Cc1cnc(Nc2ccc(OC)cc2)nc1NCCCNC(=O)C1CCC1
inactive: [1] 46.3% | [2] 34.3% | [3] 52.5% | [6] 28.5% | [7] 59.6% | [8] 22% | [9] 70.5% | [10] 46.8% | [11] 35.7% | [14] 57.5% | [15] 29% | [16] 64.2% | [17] 37.5% | [18] 82.3% | [19] 20.4% | [20] 80.3%
active: [4] -6.62% | [5] -1.29% | [12] 8.04% | [13] -5.11%

CCCCCCCCCCCCCCCCCCOc1ccccc1CC(=O)NCC[N+]1(C)CCCCC1
inactive: [1] 68.7% | [2] 34.2% | [3] 44.9% | [4] 36.6% | [5] 18.4% | [6] 34% | [7] 90.2% | [8] 84% | [9] 88.3% | [10] 68.3% | [11] 95.7% | [12] 12.8% | [13] 61.4% | [14] 36.7% | [15] 16.3% | [17] 82.1% | [18] 44.6% | [19] 53.6% | [20] 76.2%
active: [16] 8.74%

COc1ccc(CCN2C(=O)/C(=C/c3ccc(C4Oc5ccccc5C5CC(c6ccccc6)=NN54)cc3)SC2=S)cc1 (stereo not given)
inactive: [1] 110% | [2] 100% | [3] 102% | [4] 92.3% | [5] 107% | [6] 99.2% | [7] 105% | [8] 98.5% | [9] 109% | [10] 102% | [11] 105% | [12] 105% | [13] 101% | [14] 94.2% | [15] 101% | [16] 98% | [17] 101% | [18] 97.5% | [19] 96.6% | [20] 117%

CCCCCN(CCCCC)CC(O)c1cc(C)c2ccc3cc(C(C)C)ccc3c2c1 (stereo not given)
active: [1] -77.1% | [2] -16.2% | [4] -47.6% | [5] -88.2% | [6] -61.7% | [8] -78.3% | [11] -86.3% | [12] -43.9% | [14] 7.47% | [15] -87.4% | [19] -93.9%
inactive: [3] 53.9% | [7] 103% | [9] 105% | [10] 20.3% | [13] 75.8% | [16] 53.3% | [17] 79.1% | [18] 91.3% | [20] 88.1%

O=C1c2ccccc2C(=O)c2c1c(C(=O)NCc1ccccc1)c1ccccn21
inactive: [1] 104% | [2] 84.5% | [3] 108% | [4] 96.8% | [5] 104% | [6] 104% | [7] 98.1% | [8] 104% | [9] 90.2% | [10] 105% | [11] 114% | [12] 80.6% | [13] 94.9% | [14] 93.9% | [15] 93.6% | [16] 95.4% | [17] 99.6% | [18] 92.2% | [19] 103% | [20] 113%

COc1cccc(C(=O)NNc2nc(Cl)nc(Cl)n2)c1
inactive: [1] 105% | [2] 96.7% | [3] 100% | [4] 104% | [5] 109% | [6] 103% | [7] 101% | [8] 100% | [9] 102% | [10] 102% | [11] 98.2% | [12] 98.8% | [13] 87.4% | [14] 93% | [15] 99.2% | [16] 97.4% | [17] 96.1% | [18] 101% | [19] 97% | [20] 105%

COc1cccc(/C=C/C(=O)c2cccc(Nc3nc(Nc4ccccc4)nc(Nc4ccccc4)n3)c2)c1
active: [5] -38.8%
inactive: [1] 85.5% | [2] 59.4% | [3] 107% | [4] 84.6% | [6] 95.3% | [7] 71.4% | [8] 96.5% | [9] 114% | [10] 89.4% | [11] 73.4% | [12] 65.8% | [13] 71.8% | [14] 102% | [15] 53.8% | [16] 73.5% | [17] 77.9% | [18] 92% | [19] 74.4% | [20] 112%

CO[C@H]1CC(=O)n2c3ccccc3c3c4c(c5c6ccccc6n1c5c32)C(=O)NC4=O
inactive: [1] 42.3% | [2] 76.3% | [3] 50.2% | [4] 71.4% | [5] 62.4% | [6] 68.9% | [7] 11.3% | [8] 57% | [9] 73.5% | [10] 62.2% | [11] 62.4% | [12] 26.3% | [14] 98.4% | [15] 46.8% | [16] 54.6% | [17] 60.7% | [18] 44.9% | [19] 63.8% | [20] 39.9%
active: [13] 4.5%

O=C(N=Nc1c(O)[nH]c2ccccc12)Nc1ccc(F)cc1
inactive: [1] 105% | [2] 85% | [3] 97.6% | [4] 94% | [5] 110% | [6] 104% | [7] 95% | [8] 94.9% | [9] 93.9% | [10] 99.7% | [11] 97% | [12] 102% | [13] 91.3% | [14] 97% | [15] 90.7% | [16] 85.9% | [17] 101% | [18] 79.3% | [19] 92.2% | [20] 108%
